Hit rate of the full screen: of about 140,000 compounds, about 4,300 (3.1%) were called active. Inconclusive results (about 21%) are left out.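 Rule for the calls: active = readout at or below -70, meaning at least 70% loss of cells showing the perinucleolar compartment, a nuclear body marking cancer cells; inconclusive = readout between -30 and a set limit; inactive = the rest.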 Shown is part of a subset that was picked to be rich in actives.
assay: High Content Assay for Compounds that inhibit the Assembly of the Perinucleolar Compartment; settings: PC3M PTB-GFP, PNC prevalence imaging, 16 h; at 10 µM; stronger effect = lower value;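 note: plate controls were DMSO wells for no effect and camptothecin positive control wells for full effect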
Method in brief: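 Compounds are pinned in duplicate onto adhered PC3M cells stably expressing GFP-tagged PTB and incubated 16 h at 37 C. Cells are then fixed, nuclei stained with Hoechst, and PNC-positive cells counted.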

**Q.** For CCN(CC)S(=O)(=O)c1ccc2[nH]cc(C(=O)NCCc3ccccc3)c(=O)c2c1, which activity change (PNC), negative = inhibition is on record?
**A.** -4.74% (inactive)

**Q.** With Cc1nonc1NC(=O)c1ccccc1Br as the compound, how does the activity change (PNC), negative = inhibition read?
**A.** -15.2% (inactive)

**Q.** For CCOc1ccccc1C1C(C(=O)OC)=CN(C)C=C1C(=O)OC, which activity change (PNC), negative = inhibition is on record?
**A.** 3.14% (inactive)

**Q.** With COCCn1c(C)cc(C(=O)CSc2ncnc3sc4c(c23)CCC4)c1C as the compound, how does the activity change (PNC), negative = inhibition read?
**A.** -100% (active)

**Q.** For N#CC1=C(N)Oc2c(sc3ccccc23)C1c1ccco1 (configuration not stated), which activity change (PNC), negative = inhibition is on record?
**A.** -91.1% (active)

**Q.** For COc1ccc(C2=NOC(C(=O)NCc3ccco3)C2)cc1OC (configuration not stated), which activity change (PNC), negative = inhibition is on record?
**A.** -87% (active)

**Q.** Which activity change (PNC), negative = inhibition does the source give for O=C(Cc1ccccc1)Nc1cccc(C(=O)N/N=C/c2ccco2)c1 here?
**A.** -20.1% (inactive)

**Q.** Which activity change (PNC), negative = inhibition does the source give for Cc1nc(-c2ccc(NC(=O)c3cccs3)cc2)cs1 here?
**A.** 20.4% (inactive)

**Q.** Which activity change (PNC), negative = inhibition does the source give for COc1ccccc1N1CCN(C(=O)c2ccc(S(=O)(=O)N3CCCCC3)cc2)CC1 here?
**A.** 48.1% (inactive)

**Q.** For Cc1cc(Cl)c(S(=O)(=O)NCC2CCCO2)cc1OCC(N)=O (configuration not stated), which activity change (PNC), negative = inhibition is on record?
**A.** 9.99% (inactive)

**Q.** Which activity change (PNC), negative = inhibition does the source give for Cc1ccc2c(Cl)c(C(=O)NCCCn3ccnc3)sc2c1 here?
**A.** -3.58% (inactive)

**Q.** With COC(C(=O)Nc1ccc(C(C)=O)cc1)c1ccccc1 (configuration not stated) as the compound, how does the activity change (PNC), negative = inhibition read?
**A.** -124% (active)

**Q.** With Cc1nn(Cc2ccccc2)c(C)c1C(=O)NCCN1C(=O)S/C(=C\c2ccc(F)cc2)C1=O as the compound, how does the activity change (PNC), negative = inhibition read?
**A.** 37% (inactive)

**Q.** For Cc1ccc(NC(=S)NCc2ccccc2Cl)c(C)c1, which activity change (PNC), negative = inhibition is on record?
**A.** 22.9% (inactive)

**Q.** With Cc1ccc(C(=O)OCC(=O)NCc2ccc3c(c2)OCO3)s1 as the compound, how does the activity change (PNC), negative = inhibition read?
**A.** -9.27% (inactive)

**Q.** Which activity change (PNC), negative = inhibition does the source give for O=C(CN1CCN(C2CCCCC2)CC1)Nc1ccccc1N1CCCCC1 here?
**A.** -8.13% (inactive)

**Q.** With COc1ccc(Nc2ncc(C(=O)N3CCN(c4ccccc4OC)CC3)c3ccccc23)cc1 as the compound, how does the activity change (PNC), negative = inhibition read?
**A.** 37.3% (inactive)

**Q.** With Cc1cc(C(=O)OCC(=O)Nc2nnc(C(C)C)s2)c2ccccc2n1 as the compound, how does the activity change (PNC), negative = inhibition read?
**A.** 3.82% (inactive)

**Q.** With CCc1ccccc1NC(=O)CN(C)C(=O)COc1ccc(C)nc1[N+](=O)[O-] as the compound, how does the activity change (PNC), negative = inhibition read?
**A.** -8.07% (inactive)

**Q.** With COc1ccc(/C=C/C(=O)OCC(=O)NCc2cccs2)cc1OC as the compound, how does the activity change (PNC), negative = inhibition read?
**A.** -1.51% (inactive)

**Q.** Which activity change (PNC), negative = inhibition does the source give for CCCCN1C(=O)CCC(C(=O)O)C1c1ccc(OC)cc1 (configuration not stated) here?
**A.** 36.8% (inactive)

**Q.** For O=C(NC1CC1)c1cccc(Br)c1, which activity change (PNC), negative = inhibition is on record?
**A.** 8.13% (inactive)

**Q.** For COc1cccc2c(C)c(C(=O)O)[nH]c12, which activity change (PNC), negative = inhibition is on record?
**A.** -100% (active)

**Q.** For COc1cc2c(cc1OC)CN(C(=O)c1ccc(S(=O)(=O)N3CCCCCC3)cc1)CC2, which activity change (PNC), negative = inhibition is on record?
**A.** -8.24% (inactive)

**Q.** Which activity change (PNC), negative = inhibition does the source give for COc1ccc(NC(=O)Nc2ccc3nc(C)c(C)nc3c2)cc1 here?
**A.** 5.41% (inactive)

**Q.** Which activity change (PNC), negative = inhibition does the source give for S=C(NCCc1ccccc1)NCC1CCCO1 (configuration not stated) here?
**A.** -9.43% (inactive)

**Q.** With N#CCCN1CCN(S(=O)(=O)c2ccc(S(=O)(=O)N3CCCC3)cc2)CC1 as the compound, how does the activity change (PNC), negative = inhibition read?
**A.** -15% (inactive)

Source: PubChem BioAssay AID2417 (National Center for Advancing Translational Sciences (NCATS), 2010)
